Test results from PubChem BioAssay (Tox21).
Several values for one entry are separate records, joined by “and”; a condition that tells them apart may be missing. Identical values can stand only once. Results filed as inconclusive are left out. A call without a number means that no potency is given here. More than one record can exist for a structure, and the calls need not agree. Activity calls are given as the source filed them. The call rests on the fitted dose curve; in most records, active means well fitted cell-killing curve with a large enough effect in the repeat runs; inconclusive means weak or mixed curves, or effect the other way; inactive means no such curve, though single readings can be large or run the other way.

Test: qHTS assay to identify small molecule antagonists of the sonic hedgehog signaling (Shh) pathway - cell viability counter screen (AID 1259367); further: nearly all actives have a fitted effect of over 55% in size
Conditions: NIH/3T3 Gli1-Luc viability, CellTiter-Fluor, 24 h; series mostly up to 92.4 µM; viability change, negative = cytotoxic: at the top concentration
Outline: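 Cytotoxicity was assessed in parallel with Shh reporter activity by measuring live-cell protease fluorescence (CellTiter-Fluor) in NIH/3T3 cells stably carrying Gli1-Luc, treated with compound under conditioned medium stimulation for 23 hr plus 1 hr reagent incubation.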
Potency means the concentration at half of the fitted maximal effect.

Q: Which Potency does the source give for `[N-]=[N+]=CC(=O)OC[C@H](N)C(=O)O` here?
A: Its Potency is “inactive”.

Q: With `CCOP(=S)(OCC)Oc1ccc([N+](=O)[O-])cc1` as the molecule, how does the Potency read?
A: Its Potency is “inactive”.

Q: Which Potency does the source give for `Cl[C@H]1OCCO[C@@H]1Cl` here?
A: Its Potency is “inactive”.

Q: For `Nc1ccc(N)cc1`, which Potency is on record?
A: Its Potency is 61.4 µM (active) and 54.5 µM (active) and inactive.

Q: With `CCCCCCCCCCCCCCCCCC(=O)O` as the molecule, how does the Potency read?
A: The Potency was “inactive”.

Q: For `O=C(O)CCCc1ccc(N(CCCl)CCCl)cc1`, which “viability change, negative = cytotoxic” value is on record?
A: Its value is -6.89% [at 42.5 µM] (inactive).

Q: Which Potency does the source give for `OC[C@@H](O)[C@H]1O[C@@H]2O[C@H](C(Cl)(Cl)Cl)O[C@@H]2[C@H]1O` here?
A: Its Potency is “inactive”.

Q: Which Potency does the source give for `CC(C)c1cccc(C(C)C)c1O` here?
A: Its Potency is “inactive”.

Q: With `CC(C)CCCCCCOC(=O)c1ccccc1C(=O)OCCCCCCC(C)C` as the molecule, how does the Potency read?
A: Its Potency is “inactive”.

Q: For `O=P1(NCCCl)OCCCN1CCCl` (stereo unspecified), which Potency is on record?
A: Its Potency is “inactive”.

Q: With `CNC(=O)O/N=C(\SC)C(=O)N(C)C` as the molecule, how does the Potency read?
A: Its Potency is “inactive”.

Q: With `O=C(O)Cc1ccccc1` as the molecule, how does the Potency read?
A: Its Potency is “inactive”.

Q: Which Potency does the source give for `N#Cc1cccc(C#N)c1` here?
A: The Potency was “inactive”.

Q: For `Oc1c(Br)cc(Br)cc1Br`, which Potency is on record?
A: Its Potency is “inactive”.

Q: Which Potency does the source give for `c1ccc2c(c1)CCCC2` here?
A: The Potency was “inactive”.

Q: Which “viability change, negative = cytotoxic” value does the source give for `O=[N+]([O-])c1ccc(Cl)cc1` here?
A: Its value is 0.943% (inactive).

Q: For `C/C=C/c1ccc2c(c1)OCO2`, which Potency is on record?
A: The Potency was “inactive”.

Q: Which Potency does the source give for `CN(C)C(=O)C(c1ccccc1)c1ccccc1` here?
A: The Potency was “inactive”.

Q: For `CC12CC1(C)C(=O)N(c1cc(Cl)cc(Cl)c1)C2=O` (stereo unspecified), which Potency is on record?
A: The Potency was “inactive”.

Q: For `Cc1ccccc1N`, which Potency is on record?
A: The Potency was “inactive”.

Q: With `Clc1cnc(Oc2ccc(Oc3ncc(Cl)cc3Cl)cc2)c(Cl)c1` as the molecule, how does the Potency read?
A: The Potency was “inactive”.

Q: With `CC(=O)/C=C/c1ccccc1` as the molecule, how does the Potency read?
A: The Potency was “inactive”.

Q: Which Potency does the source give for `CC(=O)C1CCOC1=O` (stereo unspecified) here?
A: The Potency was “inactive”.

Q: For `Cc1ccc(N=C=O)cc1N=C=O`, which Potency is on record?
A: Its Potency is “inactive”.

Q: For `C=CC(=O)OCCCCCC(C)C`, which Potency is on record?
A: Its Potency is “inactive”.

Q: Which Potency does the source give for `COC(=O)Nc1cccc(OC(=O)Nc2cccc(C)c2)c1` here?
A: The Potency was “inactive”.
